The results in this text go back to PubChem BioAssay AID493098 (Sanford-Burnham Center for Chemical Genomics, 2011).

SMILES strings stand for the structures. Several values for one entry are separate records, joined by “and”; a condition that tells them apart may be missing. Equal entries are not always repeated. Out of some 340,000 compounds screened, about 1,700 (0.5%) were called active. This excerpt belongs to a sample that is enriched for actives. A number with no mark means an inactive call.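 The calls were made as follows: active = compounds whose inhibition of the agonist-driven luminescence signal at 20 µM reaches about 50% (limit read from the data); inactive = the rest.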

The test deals with C-C chemokine receptor type 6 (Homo sapiens) (UniProt P51684). Put plainly: CCR6 receptor antagonists, primary screen, cell-based, CHO-K1, luminescence, beta-arrestin, uHTS (AID 493098).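 Also: cells stimulated with CCL20 at 14 nM final; plate controls were DMSO with CCL20 for no effect and DMSO without agonist for full effect.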 The note with it: CHO-K1 CCR6 PathHunter beta-arrestin, CCL20-stimulated, at 20 µM, stronger effect = higher value.
C-C chemokine receptor type 6 (Homo sapiens), sequence (P51684 whole entry, looked up): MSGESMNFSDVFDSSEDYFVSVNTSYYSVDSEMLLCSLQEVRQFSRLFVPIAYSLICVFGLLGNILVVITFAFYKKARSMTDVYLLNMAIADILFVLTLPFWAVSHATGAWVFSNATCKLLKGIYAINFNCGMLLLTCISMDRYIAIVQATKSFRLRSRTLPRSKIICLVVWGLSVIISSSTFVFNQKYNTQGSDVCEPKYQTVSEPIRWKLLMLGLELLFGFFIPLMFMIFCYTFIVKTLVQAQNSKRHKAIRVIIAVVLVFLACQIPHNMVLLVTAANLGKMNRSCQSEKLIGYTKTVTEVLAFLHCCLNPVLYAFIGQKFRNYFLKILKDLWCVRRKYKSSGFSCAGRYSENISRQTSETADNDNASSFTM
Turning to `COC(=O)c1ccc([C@@H](O)[C@H](C)C(=O)CC(=O)OC(C)(C)C)cc1`, the inhibition was 0.65%.
`COc1cc(CNc2ncn[nH]2)ccc1OCc1ccccc1C`: the inhibition is -5.7%.
As to `O=[N+]([O-])c1ccc(N2CCOCC2)cc1`, the inhibition is 7.93%.
On to `COc1ccc2oc(=O)cc(-c3cc4ccccc4o3)c2c1`, for which the inhibition was 10.7%.
On to `COc1ccc(C(=O)NC(=S)NNC(=O)c2c(-c3ccccc3)noc2C)cc1`, for which the inhibition was 32.9%.
Take `CCOC(=O)C1CCCN(C(=O)/C=C/c2ccc(OC)cc2)C1` (stereo not given): the inhibition was 6.92%.
Take `Cc1cc(C)c(C2C3=C(Nc4c2c(C)nn4-c2ccccn2)c2ccccc2C3=O)c(C)c1` (stereo not given): the inhibition is 53.2% (active).
The value for `COC(=O)c1ccc(-c2noc(CN(Cc3ccccn3)CC3CCCO3)n2)cc1` (stereo not given) was 5.23%; that for `CCC(C)N(C(=O)Cn1nc(C)c([N+](=O)[O-])c1C)C1CCS(=O)(=O)C1` (stereo not given) was -5.11%; that for `COc1cc(OC)cc(-c2cc3nc(C4CCN(C(=O)OC(C)(C)C)CC4)cc(=O)n3[nH]2)c1` was -12.3%.
On to `Cc1cccc(NC(=O)CCN2CC(C)CC(C)C2)c1` (stereo not given), for which the inhibition is 8.72%.
For `C=CS(=O)c1sc(Cl)c(N2CCOCC2)c1[N+](=O)[O-]` (stereo not given), the inhibition was 93.5% (active).
With `CCc1ccc(CNC(=O)C2CCCN(c3nc4ccccc4o3)C2)cc1` (stereo not given), the inhibition is -4.97%.
On to `COC(=O)[C@]1(C)CCC[C@@]2(C)C3CC[C@]4(OC(C)=O)C[C@@]3(CCC21)CC4=NO` (stereo not given in full), for which the inhibition is -0.25%.
For the compound `NS(=O)(=O)c1cc(C(=O)OCC(=O)NNC(=O)c2ccccc2)ccc1Cl`, the inhibition was 0.62%.
Take `CC(=O)c1sc(N/N=C\c2ccc(C)cc2)nc1C`: the inhibition is 20.1%.
In the case of `CC(C)[C@H](NC(=O)N1CCn2c1nc1ccccc12)C(=O)NCCc1ccccc1`, the inhibition was 20.7%.
Then `Cn1ncc(N2CCN(S(=O)(=O)c3ccc(Br)cc3)CC2)c(Cl)c1=O`, with 6.7%; and `CCN(CC)CCCN=Cc1c(O)n(-c2ccc(C)cc2)c(=O)c2ccccc12`, with 6.64%; and `O=[N+]([O-])/C=C/c1ccc2c(ccn2Cc2ccccc2)c1`, with 91.2% (active).
On to `C/C(=N\NC(=O)Cc1ccc(Cl)cc1)c1ccccn1`, for which the inhibition was 102% (active).
On to `Cc1ccccc1CSCCNC(=O)c1ccc(N(C)S(=O)(=O)c2ccccc2)cc1`, for which the inhibition was 32.2%.
Then `COC(=O)/C=C\C(=O)Nc1cccc([N+](=O)[O-])c1`, with 106% (active); and `O=C(CO/N=C/c1ccc(OC(F)F)cc1)NCc1ccc(F)cc1`, with 16.1%; and `CCCCS(=O)c1snnc1C` (stereo not given), with 4.33%.
Consider `CC(NC(=O)c1ccccc1)C(=O)Nc1ccccc1` (stereo not given), for which the inhibition is -0.64%.
Take `COc1ccc(OC)c(CCNC(=O)c2nn(C)c3c2CS(=O)(=O)c2ccccc2-3)c1`: the inhibition was 9.14%.
Consider `COC(=O)c1ccc(NC(=O)CSc2nncc3ccc(OC)c(OC)c23)cc1`, for which the inhibition is -2.84%.
Take `Cc1c(O)c(C)c2c(c1O)C(=O)C[C@@H](c1ccccc1)O2`: the inhibition was 14.4%.
Regarding `CC/C=C/C(=O)N1CC2(CC(c3cccc(NC(=O)CC)c3)=NO2)C[C@H]1C(N)=O` (stereo not given in full), the inhibition is 3.3%.
Regarding `CN(C)S(=O)(=O)Oc1ccccc1C(=O)Nc1ccccc1Cl`, the inhibition was 8.47%.
As for `C#CCOc1ccc(/C=C2/C(=O)NN(c3ccccc3)C2=O)cc1OC`, the inhibition is 12%.
Turning to `CC(=O)c1ccc(N=C2SCCCN2C(=O)C2CCCCC2)cc1`, the inhibition was 12.7%.
For `CC(C)N(Cc1ccccc1)C(=S)Nc1ccc(OC(F)F)cc1`, the inhibition was 18.4%.
Then `S=c1[nH]nc(/C=C/c2ccccc2)o1`, with -11.1%; and `N#CC1(NC(=O)COC(=O)Cc2n[nH]c(=O)c3ccccc23)CCCCC1`, with -0.31%.
For the compound `CCc1nccn1S(=O)(=O)c1cccc([N+](=O)[O-])c1`, the inhibition is 3.26%.
Take `COc1ccc(C(=O)NCC(=O)N/N=C/c2cccnc2)cc1`: the inhibition is -3.8%.
For `Cc1cccc(NC(=O)c2nc(S(=O)(=O)Cc3ccccc3)ncc2Cl)c1`, the inhibition is 82% (active).
Take `COCCn1c(SCC(=O)Nc2ccccc2F)nc2c(c1=O)SCC2`: the inhibition is -9.89%.
Regarding `O=C(CCc1ccccc1)NNC(=O)COc1ccc(Cl)cc1`, the inhibition was 7.8%.
As to `CCOC(=O)NC(C(F)(F)F)(C(F)(F)F)P(=O)(c1ccccc1)c1ccccc1`, the inhibition was 11.6%.
As to `CC(=O)/C(=N\Nc1ccc(Cl)cc1Cl)Sc1cccc2cccnc12`, the inhibition is 65.9% (active).
Consider `CCc1c(C)nc2c(-c3ccccc3)c(C)nn2c1Nc1ccc(NC(C)=O)cc1`, for which the inhibition was 4.32%.
For the compound `O=C(CN(Cc1ccc(Br)cc1)S(=O)(=O)c1ccccc1)NCc1ccncc1`, the inhibition is 28.9%.
Consider `COc1ccc2nc(Nc3nc(-c4cc5ccccc5oc4=O)cs3)sc2c1`, for which the inhibition is 54.4% (active).
Consider `CCCn1c(C2CCCN2c2nc(-c3ccc(OC)cc3)cs2)nc2ccccc21` (stereo not given), for which the inhibition was 22.3%.
On to `Cc1cccc(-n2c(O)c(C=Nc3ccccc3N)c(=O)[nH]c2=O)c1`, for which the inhibition is 88.4% (active).
`O=S(=O)(c1ccc(NC(=S)NN=C(C2CC2)C2CC2)cc1)N1CCOCC1`: the inhibition is 15.7%.
In the case of `Cc1ccc(Oc2ccc3c(c2)C(=O)N(c2cccc4cccnc24)C3=O)cc1`, the inhibition is 8.43%.
The value for `O=[N+]([O-])c1ccc(N=NNc2ccc([N+](=O)[O-])cc2)cc1` was 58.2% (active); that for `CCC(C)N1C(=O)S/C(=C/c2ccc(Sc3nc4ccccc4[nH]3)o2)C1=O` (stereo not given) was 15.6%; that for `CCOc1cc(C(=O)OCC(=O)Nc2cccc(C)c2)ccc1OCC(=O)N1CCOCC1` was 1.35%.
The value for `O=[N+]([O-])c1ccc(N(CCO)Cc2ccccc2)c([N+](=O)[O-])c1` was 12.9%; that for `O=C1Nc2ccc(Br)cc2/C1=N/N=C/C1=C(N2CCOCC2)C(=C\c2ccccc2)/CC1` was 55.1% (active); that for `O=C(Cc1c(Cl)cccc1Cl)NC1CC1` was -1.28%.
In the case of `COc1ccc(OC)c(-c2csc(NC(=O)C3=NNC(=O)CC3)n2)c1`, the inhibition was -1%.
Turning to `COc1ccc(C2C(C(C)=O)=C(O)C(=O)N2c2nccs2)cc1` (stereo not given), the inhibition was 22.9%.
As for `O=C(N/N=C/c1cc(Br)c(O)c([N+](=O)[O-])c1)C(O)(c1ccccc1)c1ccccc1`, the inhibition was 33.5%.
The value for `Cc1csc(NC(=S)Nc2cccc(Cl)c2)n1` was 60% (active).
For `O=C1C(Cl)=C(Oc2ccccc2)C(=O)c2ccccc21`, the inhibition is 117% (active).
Take `CCCC(C(=O)OCCN(CC)CC)(c1ccccc1)c1ccccc1`: the inhibition is 11.6%.
Consider `CC(OC(=O)CN1C(=O)c2ccccc2C1=O)C(=O)c1ccccc1` (stereo not given), for which the inhibition is 6.02%.
Then `O=C(CCl)NNc1cccc(Cl)n1`, with 60.7% (active); and `NCC(=O)c1cccc2ccc[n+]([O-])c12`, with -4.01%; and `CC1CN(C(=O)COC(=O)c2cccc(NS(=O)(=O)c3ccccc3)c2)CC(C)O1` (stereo not given), with -4.23%.
For `O=c1onc(-c2cccs2)n1Cc1ccccc1`, the inhibition is 2.59%.
With `CCN(CC)C(=O)CSc1nnc(CNc2ccc(F)cc2)n1Cc1ccco1`, the inhibition was 6.14%.
Consider `CN(/N=C/c1ccccc1)C(=S)c1ccccc1`, for which the inhibition is 23.9%.
The value for `Nc1ccc(SCCN2C(=O)c3ccccc3C2=O)cc1` was -6.02%; that for `COC(=O)c1cccc(C(=O)N2CCC(CCC(=O)NCc3ccc(F)cc3)CC2)c1` was 7.16%; that for `CN(C)/C=C(/C(=O)c1ccc(Cl)c(Cl)c1)c1nnnn1-c1ccccc1` was 3.92%.
In the case of `CCn1c(=S)[nH]c2cc(S(=O)(=O)N3CCOCC3)ccc21`, the inhibition is -2.44%.
In the case of `COc1ccc(CS(=O)/C(Cl)=C(/Cl)C(=O)Nc2ccc(OC)nc2)cc1` (stereo not given), the inhibition was 95.4% (active).
As for `O=S(=O)(Nc1ncccn1)c1ccc(NS(=O)(=O)c2cccc(Cl)c2Cl)cc1`, the inhibition was 9.31%.
As for `C=CCn1c(P(C)(=O)O)nc2ccccc21`, the inhibition is 2.22% and 1.13%.
Turning to `CC(C)OC(=O)CN1C(=O)C(=O)c2ccccc21`, the inhibition is 108% (active).
Turning to `COc1ccc(-c2csc(Cc3nc(O)cs3)n2)cc1`, the inhibition is 68.3% (active).
Then `CC(Sc1nc2c([nH]c3ccccc32)c(=O)n1C)c1ccccc1` (stereo not given), with 5.65%; and `COc1cc(NS(=O)(=O)c2ccc3ccccc3c2)c2ncccc2c1`, with 13.2%; and `CNC(=S)Nc1ccc([N+](=O)[O-])cc1`, with 7.58%.
Turning to `COc1ccc(NC(=O)c2oc3ccc(S(=O)(=O)N4CCOCC4)cc3c2C)cc1`, the inhibition is 8.2%.
Regarding `CCOC(=O)CCNC(=O)N1CCCC(C(=O)c2ccccc2SC)C1` (stereo not given), the inhibition was -6.81%.
The value for `COc1ccc(NC(=O)COC(=O)c2ccc(NS(=O)(=O)/C=C/c3ccccc3)cc2)cc1` was 21.3%; that for `CCn1c(=O)c2ccccc2n(CC(=O)N2CCCc3ccccc32)c1=O` was 9.45%; that for `COc1ccc(C(=O)c2oc3ccc(Br)cc3c2NC(C)=O)cc1` was 3.07%.
Regarding `CN1CCN(/N=C2/C(=O)Nc3ccc([N+](=O)[O-])cc32)CC1`, the inhibition was 7.16%.
In the case of `COc1ccc(Nc2cc(=O)n(-c3ccccc3)c3c2c(=O)n(C)c(=O)n3C)cc1`, the inhibition was 2.01%.
The value for `Cc1ccc(C)c(OCCC(=O)OCC(=O)N2CCN(c3ccccc3)CC2)c1` was 20.8%; that for `CN(C)C(=S)N=c1ssc(=S)n1Cc1ccco1` was 59.8% (active); that for `O=C(CCC1CCN(C(=O)c2cccc(Cl)c2F)CC1)Nc1ccccc1` was 20.2%.
Regarding `OCCC1CN(Cc2cccn2-c2nccs2)CCN1CCc1ccccc1` (stereo not given), the inhibition was 3.25%.
As for `Cc1ccc(C(=O)NC2CCN(C(=O)Nc3ccc(F)cc3)CC2)cc1`, the inhibition is -8.58%.
`Cc1c(NC(=O)CSc2nnnn2-c2ccc(C(=O)O)cc2)c(=O)n(-c2ccccc2)n1C`: the inhibition was 10.9%.
`Cc1ccc(-n2ncc3c(Nc4cccc(C(=O)O)c4)ncnc32)cc1`: the inhibition was 9.65%.

Usually inhibition stands for the drop in the measured response relative to a control, in per cent.
